According to PubChem BioAssay (EPA / NIEHS):
Records with an inconclusive call do not appear. Activity calls are given as the source filed them. Rule for the calls, unless noted: active = hit-call score of the fitted dose curve at least 0.9, where 1 is the maximum; inactive = score below 0.9.

Key:
[1] = BSK_BT_PBMCCytotoxicity: PBMC Cytotoxicity Assessment in the BioMAP Diversity Plus: BT Assay (AID 2284225); settings: primary human B cells with PBMC;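 note: PBMC viability measured by Alamar Blue dye reduction fluorescence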
How it was run: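 Viability by Alamar Blue reduction (6 h, ex/em 546/580 nm) after 90 h culture of SEB/TSST-1-activated PBMC (20 ng/mL each) given compound 1 h before activation. DMSO served as baseline for curve fitting.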

[2] = BSK_BT_Bcell_Proliferation: Viability Assessment in the BioMAP Diversity Plus: BT Assay for B cell Proliferation (AID 2284227); settings: primary human B cells with PBMC
How it was run: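 Human B cell/PBMC co-culture; test chemical added; 72 h; TCA fix (10%), 0.1% SRB stain, A560 for total protein as a proliferation read-out; positive-direction fit vs DMSO baseline.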

[3] = read-out: Interleukin 17A (IL17A), IL17A (gene 3605); experiment: BSK_BT_xIL17A: BioMAP Diversity Plus: BT Assay for Interleukin 17A (IL17A) Biomarker Activity (AID 2284229); settings: primary human B cells with PBMC
How it was run: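 Luminex xMAP readout of secreted IL-17A; human B cell + PBMC co-culture; 24 h post-dose; positive-direction fit vs DMSO negative control.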

[4] = read-out: Tumor necrosis factor (Homo sapiens) (UniProt P01375); experiment: BSK_BT_xTNFa: BioMAP Diversity Plus: BT Assay for Tumor necrosis factor alpha (TNF-alpha) Biomarker Activity (AID 2284230); settings: primary human B cells with PBMC
How it was run: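 Read-out: Luminex xMAP quantitation of secreted TNF-alpha from a B cell/PBMC co-culture 24 h after compound addition. Signal analysed relative to DMSO vehicle, positive fitting direction.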

[5] = read-out: Vascular cell adhesion molecule 1 (VCAM1), VCAM1 (gene 7412); experiment: BSK_MyoF_VCAM1: BioMAP Diversity Plus: MyoF Assay for Vascular cell adhesion molecule 1 (VCAM1) Biomarker Activity (AID 2284231); settings: primary human lung fibroblasts
How it was run: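 MyoF system, lung fibroblasts; 24 h post-dose; VCAM-1 by ELISA; gain-of-signal fit vs DMSO baseline.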

[6] = CCTE_Mundy_HCI_Cortical_Synap_Neur_Matur_SynapseCount: CCTE's Synaptogenesis and Neurite Maturation Assay in rat cortical cells for Synapse Count, Mundy Lab (AID 2284218)
How it was run: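 Cells were plated, allowed 2 hr to attach, treated with AraC at DIV 5, then exposed to chemicals from DIV 7 until DIV 12. After fixation and MAP2/synaptophysin immunolabelling, synapses per neuron were quantified by automated imaging against DMSO.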

[7] = CCTE_Mundy_HCI_Cortical_Synap_Neur_Matur_NeuriteCount: CCTE's Synaptogenesis and Neurite Maturation Assay in rat cortical cells for Neurite Count, Mundy Lab (AID 2284222);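 note: exposure from day 7 to day 12 in vitro with readout at day 12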
How it was run: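 Rat cortical neurons, 96-well; AraC DIV 5; chemical + media change DIV 7; end DIV 12. Fix PFA/Hoechst, anti-MAP2 + anti-synaptophysin IF. HCI neurite count vs DMSO baseline.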

[8] = CCTE_Mundy_HCI_Cortical_Synap_Neur_Matur_CellBodySpotCount: CCTE's Synaptogenesis and Neurite Maturation Assay in rat cortical cells for Cell Body Spot Count, Mundy Lab (AID 2284223)
How it was run: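 Read-out: cell body-associated synaptophysin puncta per neuron, imaged after MAP2, synaptophysin and Hoechst staining. Rat cortical cells, AraC DIV 5, chemical dosing DIV 7, fixation DIV 12. Activity fitted in positive direction relative to DMSO baseline.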

[9] = CCTE_Mundy_HCI_hNP1_Pro_ResponderAvgInten: CCTE's Proliferation Assay in human neuroprogenitor cells, Mundy Lab (AID 2284224; active = hit-call score of the fitted dose curve at least 0.9, where 1 is the maximum;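 note: human neural progenitor cells hNP1 derived from WA09 embryonic stem cells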)
How it was run: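 Proliferation was scored as BrdU labelling intensity in human neural progenitors derived from WA09 embryonic cells, measured 26.25 hours after chemical dosing. Activity was fitted relative to DMSO.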

[10] = TAMU_PeakParms_SingleDonor1434_Chronotropy: Texas A&M University (TAMU) 1.5-hr Human Induced Pluripotent Stem Cell (iPSC)-derived Cardiomyocytes Calcium (Ca+2) Flux Assay for Cardiotoxicity: Chronotropy (changes in peak frequency) (AID 2284217); settings: actives raise or lower the signal
How it was run: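 Beat rate, as mean Ca2+-flux peak frequency, was read from donor 1434 iPSC cardiomyocytes 90 min after exposure to 0.2–100 uM test chemical (0.5% DMSO). Wells that stopped beating were excluded; EC05 from bidirectional DMSO-referenced fitting.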

Measured: AC50

Chain of Tumor necrosis factor (Homo sapiens) (P01375 whole entry, looked up): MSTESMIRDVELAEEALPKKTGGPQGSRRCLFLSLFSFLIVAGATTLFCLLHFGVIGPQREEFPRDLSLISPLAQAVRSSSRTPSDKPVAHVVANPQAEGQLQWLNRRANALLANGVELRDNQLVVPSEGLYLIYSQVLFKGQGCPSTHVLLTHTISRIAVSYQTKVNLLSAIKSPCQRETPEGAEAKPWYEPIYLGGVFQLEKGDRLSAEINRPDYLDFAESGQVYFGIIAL

C=CCOc1c(Br)cc(Br)cc1Br
active: [5] 23.7 µM
inactive: [1] | [2] | [3] | [4]

CCCCNc1ccc(NCCCC)c2c1C(=O)c1ccccc1C2=O
inactive: [1] | [2] | [3] | [4] | [5]

Nc1ncn([C@@H]2O[C@H](CO)[C@@H](O)[C@H]2O)c(=O)n1
active: [9] 8.32 µM
inactive: [6] | [7] | [8]

C#CC1(O)CC[C@H]2[C@@H]3CCC4=CCCC[C@@H]4[C@H]3CC[C@@]21C (stereo partly drawn)
active: [1] 34.3 µM | [2] 30.1 µM | [3] 14.5 µM | [4] 34.2 µM | [5] 33.1 µM

O=C(Nc1ccccc1SSc1ccccc1NC(=O)c1ccccc1)c1ccccc1
active: [1] 6.24 µM | [2] 5.95 µM | [3] 5.93 µM | [4] 11.7 µM
inactive: [5]

CCOc1nc(F)cc2nc(S(=O)(=O)Nc3c(Cl)cccc3C(=O)OC)nn12
inactive: [1] | [2] | [3] | [4] | [5]

CCCCCCCCCCCCCCCC[N+](C)(C)CC
active: [1] 6.46 µM | [2] 1.81 µM | [3] 1.63 µM | [4] 12 µM | [5] 1.71 µM

O=Nc1ccc(O)cc1
inactive: [1] | [2] | [3] | [4] | [5]

COCc1c(C(C)C)nc(C(C)C)c(/C=C/[C@@H](O)C[C@@H](O)CC(=O)O)c1-c1ccc(F)cc1
active: [2] 0.24 µM | [3] 0.312 µM | [4] 0.512 µM | [5] 0.0229 µM
inactive: [1]

CC1(C)S[C@@H]2[C@H](NC(=O)COc3ccccc3)C(=O)N2[C@H]1C(=O)O
inactive: [6] | [7] | [8]

S=C(NC1CCCCC1)NC1CCCCC1
inactive: [1] | [3] | [4] | [5]
active: [2] 31.2 µM

O=C(O)CCCC[C@@H]1SC[C@@H]2NC(=O)N[C@@H]21
inactive: [10]

CCCCCCCCc1ccc(Nc2ccc(CCCCCCCC)cc2)cc1
inactive: [1] | [2] | [3] | [4] | [5]

C=CCOCC(O)CCl (stereo not drawn)
inactive: [1] | [2] | [3] | [4] | [5]

CC(C)(c1cc(Br)c(OCCO)c(Br)c1)c1cc(Br)c(OCCO)c(Br)c1
inactive: [1]
active: [2] 21.2 µM | [3] 20.8 µM | [4] 30.2 µM | [5] 7.89 µM

c1ccc(-c2ccccn2)nc1
inactive: [1] | [2] | [3] | [4] | [5]

CC(C)C(=O)C(C)C
inactive: [1] | [2] | [3] | [4] | [5]

COc1ccc2nc(N)sc2c1
inactive: [1] | [2] | [3] | [4] | [5]

CCO[Si](CCCN=C=O)(OCC)OCC
inactive: [1] | [2] | [3] | [4] | [5]

CC1OC1C1CCC2(C)OC2C1 (stereo not drawn)
inactive: [1] | [2] | [3] | [4] | [5]

c1ccc2c(c1)ccc1ncccc12
inactive: [1] | [2] | [3] | [4] | [5]

C=CC(=O)OCC(Br)CBr (stereo not drawn)
active: [1] 20.5 µM | [2] 20 µM | [3] 7.7 µM | [4] 28.1 µM | [5] 20 µM

C/C=C\C/C=C/CCCCCCCCOC(C)=O
active: [1] 20 µM | [2] 28 µM | [3] 15.1 µM | [4] 20 µM
inactive: [5]

O=c1c2ccccc2oc2ccccc12
inactive: [1] | [2] | [3] | [4] | [5]

N#[N+]c1ccc2c(S(=O)(=O)[O-])cccc2c1O
inactive: [1] | [2] | [3] | [4] | [5]

CCCCC(CC)COC(=O)c1ccccc1O (stereo not drawn)
inactive: [1] | [2] | [3] | [4] | [5]

N[C@H]1C(O)O[C@H](CO)[C@H](O)[C@@H]1O (stereo partly drawn)
inactive: [6] | [7] | [8] | [9]

CCCCC/C=C\C/C=C\CCCCCCCC(=O)OC
inactive: [5]
active: [1] 24.3 µM | [2] 26.3 µM | [3] 23.8 µM | [4] 30 µM

C=CC=CC=CCCCCC
inactive: [1] | [2] | [3] | [4] | [5]

O=C(Cl)c1cc(C(=O)Cl)cc(C(=O)Cl)c1
active: [1] 28 µM | [2] 29.3 µM | [3] 15.4 µM | [4] 31.9 µM | [5] 35.3 µM

c1ccc2c(c1)ccc1cc3c(ccc4ccccc43)cc12
active: [10] 50 µM
inactive: [1] | [2] | [3] | [4] | [5]
